Sampled rows, rich in hits. Any-hit rate of the full collection: about 1.2%.
F-actin modifier = modifiers of cytoskeleton assembly | HUVEC TNFa F-actin phalloidin imaging, high content | 91,000 compounds, 0.18% hits | inhibition, % at 2 µM | AID 836;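 active means inhibition above the batch mean plus 3 SD and confirmed as a hit by visual image inspection, cut at about 30% in these data, passing the limit was not always enough; inconclusive means above the inhibition threshold but rejected on visual inspection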
E-sel TNF inh = blocks E-selectin expression induced by TNF alpha; HUVEC TNFa-induced E-selectin immunofluorescence, high content; inhibition, % at 2 µM; 120,000 compounds, 0.71% hits;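 active means inhibition above the batch mean plus 3 SD, and confirmed as a hit on visual image review, cut at about 43% in these data; inconclusive means passes the inhibition cutoff but fails visual image review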;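 further: 0% = TNF-stimulated DMSO wells and 100% = unstimulated control wells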
TNFa cytotox = HUVEC cytotoxicity counter-screen, TNF alpha stimulated. HUVEC TNFalpha-stimulated, Hoechst cell count, imaging. cell count reduction, % at 2 µM. 93,000 compounds, 0.17% hits;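 active means cell count reduction exceeding the screen mean by over 5 SD, scaled to untreated wells per plate, cut at about 78% in these data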;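 further: cells counted after 24 h of TNF alpha exposure following the 1 h pretreatment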
VCAM1 TNFa inh = reduces TNF alpha induced VCAM1 expression in HUVEC; AID 802; 95,000 compounds, 0.48% hits; HUVEC TNFa-induced VCAM-1 immunofluorescence, high-content imaging; inhibition, % at 2 µM;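 active means inhibition above the batch mean plus 3 SD, with images confirmed as a hit by eye, cut at about 37% in these data; inconclusive means inhibition above that limit but hit not confirmed in images; inactive means inhibition not above that limit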;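 further: 0% = TNF-stimulated DMSO wells and 100% = unstimulated control wells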
Active calls of the source: *; ? = inconclusive; · = not tested or not shown.

SMILES | F-actin modifier | E-sel TNF inh | TNFa cytotox | VCAM1 TNFa inh
COc1ccc(C(=O)Nc2ccccc2N2CCN(C(=O)C(C)C)CC2)cc1Cl | 6 | 4 | 20 | 11
Cc1nc2ccc(NC(=O)c3cc(S(=O)(=O)N4CCOCC4)ccc3C)cc2s1 | 15 | 92* | -28 | 3
CCN1CCN(CC(=O)Nc2cc(C)c(C)cc2[N+](=O)[O-])CC1 | · | 9 | · | ·
COc1ccccc1OCCn1cc(C(=O)c2ccco2)c2ccccc21 | 72* | 65* | 10 | 4
CC(=O)c1cccc(-n2c(CCC(=O)O)ccc2-c2cccs2)c1 | 10 | -5 | -25 | 4
O=C(Nc1cccs1)Nc1c(F)c(F)c(F)c(F)c1F | · | 69* | · | ·
COc1cccc(S(=O)(=O)Nc2ccc(C(=O)N3CCN(C(=O)c4ccco4)CC3)cc2)c1 | 1 | 97* | -2 | 26
Cc1ccccc1CN1C(=O)C2(OCCCO2)c2ccccc21 | 64* | -5 | -30 | 5
CSc1ccc(S(=O)(=O)Nc2ccc3c4c(cccc24)CC3)cc1 | -46 | 26 | 18 | 44*
N#CC1=C(N)Oc2cc(Nc3ccccc3)ccc2C1c1ccncc1 (stereo unspecified) | 20 | 54* | -4 | -6
CCn1cc(S(=O)(=O)CC(=O)Nc2cc(C)ccc2C)c2ccccc21 | 8 | 62* | -3 | 26
Cc1nc2c(sc3nc4c(cc32)COC(C)(C)C4)c(=O)o1 | -1 | 81* | -1 | -1
C/C=C/COC(=O)c1[nH]c2c(c1C)C(=O)CC(c1ccco1)C2 (stereo unspecified) | -4 | · | 64 | 51*
Cc1[nH]nc2c1C(=O)CC(C)(C)C2 | -9 | 7 | -7 | 18
COC(=O)CC1C(=O)NCCN1C(=O)CSc1nnc(Nc2ccc(C)cc2)s1 (stereo unspecified) | 10 | 4 | -30 | 10
Cc1ccc(NC2OC(C(O)CO)C(O)C2O)cc1[N+](=O)[O-] (stereo unspecified) | · | 64* | 27 | -12
Cc1cccc(NC(=O)c2cc3ccccc3o2)c1 | 0 | -9 | 4 | -10
Cc1nc(SCC(=O)Nc2c(C)n(C)n(-c3ccccc3)c2=O)[nH]c(=O)c1C | 2 | -17 | -12 | 6
CCOC(=O)N1CCC(NC(=O)c2ccc(CNS(=O)(=O)c3ccc(F)cc3)cc2)CC1 | 76* | · | -51 | -9
Cc1cc(NC(=O)CSc2nnnn2C)n(-c2ccccc2)n1 | 35* | 14 | -52 | -6
COc1ccc2c(c1)[nH]c1c(=O)n(CCc3cnc[nH]3)cnc12 | -20 | · | -38 | 11
O=C(NC1CCCCC1)NC1CC2CCC(C1)N2C(=S)NCc1ccco1 (stereo unspecified) | -27 | -48 | -1 | 16
O=c1cc(-c2ccc(F)cc2)oc2ccccc12 | 4 | 44* | -31 | 14
CC1=Nc2ccccc2/C1=C/c1c(N)n2c(S(=O)(=O)CC(C)C)nsc2nc1=O | · | 96* | · | ·
CC1CCc2cc(F)ccc2N1C(=O)CSc1nnc2c3ccccc3n(C)c2n1 (stereo unspecified) | -18 | · | -4 | -8
SMILES | F-actin modifier | E-sel TNF inh | TNFa cytotox | VCAM1 TNFa inh
O=C(/C=C/c1ccccc1)NC(=S)Nc1ccccc1C(=O)NC1CCCCC1 | · | -14 | -3 | 2
O=C(N/N=C/c1ccc(OCC(=O)N2CCCCC2)cc1)c1ccccc1 | -14 | -6 | -1 | 12
CC(c1nnc(SCC(=O)Nc2ccc3[nH]c(=O)[nH]c3c2)n1Cc1ccccc1)N(C)C (stereo unspecified) | · | -12 | · | ·
Cc1nn(Cc2c(F)c(F)c(F)c(F)c2F)c(C)c1NC(=O)c1ccc(COc2ccccc2Cl)o1 | 22 | 0 | -30 | 8
Cc1ccc(NC(=O)C2=C(c3ccccc3)S(=O)(=O)CCS2(=O)=O)cc1 | · | 79* | · | ·
Nc1ccc(Nc2ccncc2[N+](=O)[O-])cc1 | 8 | -27 | -11 | 9
CCOc1ccccc1C(=O)N1CCN(c2cccc(Cl)c2)CC1 | -5 | -14 | 73 | 84*
COc1cccc(NS(=O)(=O)c2cc(C)ccc2OC)c1 | -5 | -10 | -28 | 10
CCN1CCCC1CNC1=NCCCCC1 (stereo unspecified) | 14 | 71* | -8 | 4
COc1ccc(N2C(=O)CC(Nc3ccc(C)cc3)C2=O)cc1 (stereo unspecified) | -6 | 25 | -3 | 4
Cc1cc(C)n(C(=O)CNC(=O)CCc2ccccc2)n1 | -16 | 99* | -32 | 15
Cc1cc(N2CCN(S(=O)(=O)c3ccc(Cl)cc3)CC2)c2ccccc2n1 | -3 | 9 | -26 | 27
CCCOC(=O)c1ccc(NC(=O)Oc2ccccc2)cc1 | -22 | -4 | 100* | ?
O=C(N/C(=C/c1ccc(Br)cc1)c1nc2ccccc2[nH]1)c1ccco1 | 4 | · | -4 | 1
O=C(N/N=C/c1ccc([N+](=O)[O-])s1)c1cccnc1 | · | 72* | · | ·
COc1cccc(N2CC(C(=O)Nc3nnc(SCC(=O)c4ccccc4)s3)CC2=O)c1 (stereo unspecified) | · | 61* | · | ·
O=C(CN1CCCCCC1=O)OCc1ncc(-c2ccccc2)o1 | -34 | · | 70 | 90*
O=C(Nc1nnc(SCc2ccccc2)s1)c1cc2c(s1)CCCC2 | -1 | · | 11 | 0
COc1ccc(NC(=O)c2ccc(CNc3c(NC4CCCCC4)c(=O)c3=O)cc2)cc1OC | 11 | 72* | -15 | -5
O=S(=O)(c1ccc(Cl)c(Cl)c1)c1snnc1-c1ccccc1 | 5 | 19 | 48 | 96*
COc1ccc(CCNc2nnc(Sc3nnnn3-c3ccccc3)s2)cc1OC | 9 | 19 | 36 | 87*
O=C(Nc1ccc2nc(SCc3ccc(Cl)cc3)sc2c1)c1ccccc1C(=O)N1CCOCC1 | -19 | 53* | 18 | 26
Cc1cc(C)c2c(n1)sc1c(N3CCOCC3)ncnc12 | -33 | -12 | 11 | 61*
CCOC(=O)c1cnc2ccc(C)cc2c1Nc1ccc(N2CCOCC2)cc1 | -11 | 100* | 5 | -18
CC(=O)Nc1nc2n(n1)C(c1ccc(F)cc1)C=C(c1ccccc1)N2 (stereo unspecified) | 38* | -7 | -9 | 10
SMILES | F-actin modifier | E-sel TNF inh | TNFa cytotox | VCAM1 TNFa inh
CCN(c1ccccc1)S(=O)(=O)c1ccc(C(=O)OC(C)C(=O)NCCC2=CCCCC2)cc1 (stereo unspecified) | · | 7 | · | ·
O=C(NNc1nc2ccccc2s1)Nc1ccccc1 | · | 62* | · | ·
O=C(O)CCC(NC(=O)OCc1ccccc1)C(=O)O (stereo unspecified) | -8 | 3 | -7 | -4
C=CCn1c(SCC(=O)Nc2ccccc2OC)nnc1-c1ccccn1 | 24 | 3 | 8 | -15
O=C1C(=O)c2ccc(-c3ccccc3)cc2-c2ccccc21 | -21 | -28 | 22 | 64*
COc1ccc(C)cc1-n1nnnc1SCC(=O)N1CCC(C(=O)Nc2nccs2)CC1 | -2 | 5 | -22 | -7
CCC(C)(C)NC(=O)CN(C(=O)c1snc(C(N)=O)c1N)c1ccc(OC)c(OC)c1 | 2 | 76* | -11 | -10
CCC(=Nc1ccc(Cc2ccncc2)cc1)c1c(O)n(C)c(=O)n(C)c1=O | 10 | 0 | 12 | -19
COc1cccc(C(C)NC(=O)c2c(F)cccc2Cl)c1 (stereo unspecified) | · | 61* | · | ·
COc1ccc(OCC2CNC(=O)O2)cc1 (stereo unspecified) | · | 96* | · | ·
Cc1ccc2cc(C#N)c(N3CCCC3)nc2c1C | 1 | 100* | -7 | 13
